Here are results for 37 compounds from the supplement of paper PMC9950053.

The structures appear in SMILES notation. Structures can show the parent of a compound that is named as a salt.

The assay deals with Danio rerio larvae (5 dpf). The assay can be described thus: habituation (activity change first vs second 5 min of 1-s interval sound, period 17) minus DMSO control (percentage points); higher = larger habituation measure than DMSO larvae. The conditions noted are these: 10 µM; exposure time: 3 h pre-incubation + 3 h imaging. On the procedure: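 Wild-type 5 dpf zebrafish larvae (n=48 per drug, 96-well plates, 28.5 °C) were exposed to Tocris FDA-approved library compounds at 10 µM (0.1% DMSO) for 3 h before and 3 h during imaging. Images were taken every 6 s during visual and acoustic stimuli, and larvae were tracked with Z-LaP Tracker. Each measure is the treated-group mean minus the DMSO control mean (n=844), in percentage points. This mapping covers compounds with 5-character plate codes.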
Consider `OC(c1cc(C(F)(F)F)nc2c(C(F)(F)F)cccc12)C1CCCCN1` (configuration not stated) [Mefloquine hydrochloride], for which the habituation amounted to 3.04.
In the case of `CNC(=O)c1cc(Oc2ccc(NC(=O)Nc3ccc(Cl)c(C(F)(F)F)c3)cc2)ccn1` [Sorafenib] it was -9.55; in that of `COc1cc2nccc(Oc3ccc(NC(=O)C4(C(=O)Nc5ccc(F)cc5)CC4)cc3)c2cc1OC`, -4.58.
For `CNCc1ccc(-c2[nH]c3cc(F)cc4c3c2CCNC4=O)cc1` [Rucaparib camsylate], the habituation worked out at 5.03.
Regarding `Cc1cc2c(s1)Nc1ccccc1N=C2N1CCN(C)CC1` [Olanzapine], the habituation was determined as 0.758.
`OCCN1C[C@H](O)[C@@H](O)[C@H](O)[C@H]1CO` [Miglitol]: the habituation was -1.71.
In the case of `C[C@@H]1C[C@H]2[C@@H]3CCC4=CC(=O)C=C[C@]4(C)[C@@]3(F)[C@@H](O)C[C@]2(C)[C@@]1(O)C(=O)CO` [Dexamethasone] it was 2.24.
For `COc1cc([C@@H]2c3cc4c(cc3[C@@H](O[C@@H]3O[C@@H]5CO[C@@H](C)O[C@H]5[C@H](O)[C@H]3O)[C@H]3COC(=O)[C@H]23)OCO4)cc(OC)c1O` [Etoposide] the value was 1.7; for `COc1cc(N)c(Cl)cc1C(=O)NC1CCN(CCCOc2ccc(F)cc2)CC1OC` (configuration not stated) [Cisapride], 4.4; for `N#Cc1ccc2[nH]cc(CCCCN3CCN(c4ccc5oc(C(N)=O)cc5c4)CC3)c2c1` [Vilazodone hydrochloride], -2.05.
For the compound `CC(C)COCC(CN(Cc1ccccc1)c1ccccc1)N1CCCC1` (configuration not stated) [Bepridil hydrochloride], the habituation was -5.91.
In the case of `C[C@H]1O[C@H](O[C@H]2[C@H](O)[C@@H](O)[C@@H](O[C@H]3[C@H](O)[C@@H](O)C(O)O[C@@H]3CO)O[C@@H]2CO)[C@H](O)[C@@H](O)[C@@H]1N[C@H]1C=C(CO)[C@@H](O)[C@H](O)[C@H]1O` (some centres not stated) [Acarbose] it was 1.19; in that of `O=C(O)C[C@H](O)C[C@H](O)/C=C/c1c(C2CC2)nc2ccccc2c1-c1ccc(F)cc1` [Pitavastatin calcium], -5.34.
For `CC(=O)Nc1ccc(O)cc1` [Acetaminophen] the value was -1.62; for `CN(C)CCc1c[nH]c2ccc(C[C@H]3COC(=O)N3)cc12` [Zolmitriptan], -0.595; for `NS(=O)(=O)c1cc2c(cc1Cl)NC(C1CC3C=CC1C3)NS2(=O)=O` (configuration not stated) [Cyclothiazide], 1.92.
For `CN[C@H]1CC[C@@H](c2ccc(Cl)c(Cl)c2)c2ccccc21` [Sertraline hydrochloride] the value was -8.76; for `COc1ccccc1Oc1c(NS(=O)(=O)c2ccc(C(C)(C)C)cc2)nc(-c2ncccn2)nc1OCCO` [Bosentan], 4.58; for `CCCc1nn(C)c2c(=O)[nH]c(-c3cc(S(=O)(=O)N4CCN(C)CC4)ccc3OCC)nc12` [Sildenafil citrate], -2.72.
On to `CC(C)(C(=O)O)c1ccc(C(O)CCCN2CCC(C(O)(c3ccccc3)c3ccccc3)CC2)cc1` (configuration not stated) [Fexofenadine hydrochloride], for which the habituation came out at 3.94.
In the case of `CC(C)OC(=O)C(C)(C)Oc1ccc(C(=O)c2ccc(Cl)cc2)cc1` [Fenofibrate] it was -2.39; in that of `CCCC1O[C@@H]2C[C@H]3[C@@H]4CCC5=CC(=O)C=C[C@]5(C)[C@H]4[C@@H](O)C[C@]3(C)[C@]2(C(=O)CO)O1` (some centres not stated) [Budesonide], -1.55.
For `O=C1CCc2ccc(OCCCCN3CCN(c4cccc(Cl)c4Cl)CC3)cc2N1` [Aripiprazole] the value was -7.85; for `O=c1n(CCCN2CCN(c3cccc(Cl)c3)CC2)nc2ccccn12` [Trazodone hydrochloride], -12.5; for `CCCCCCCN(CC)CCCC(O)c1ccc(NS(C)(=O)=O)cc1` (configuration not stated) [Ibutilide hemifumarate], -0.126.
Regarding `CC(=O)Oc1cc2c(s1)CCN(C(C(=O)C1CC1)c1ccccc1F)C2` (configuration not stated) [Prasugrel], the habituation turned out to be 0.528.
In the case of `N#C[C@@H]1C[C@@H]2C[C@@H]2N1C(=O)[C@@H](N)C12CC3CC(CC(O)(C3)C1)C2` [Saxagliptin hydrochloride], the habituation is 2.76.
`CNS(=O)(=O)Cc1ccc2[nH]cc(CCN(C)C)c2c1` [Sumatriptan succinate]: the habituation was 2.06.
For `Clc1ccc2nsnc2c1NC1=NCCN1` [Tizanidine hydrochloride] the value was -2.36.
For `CN(C)C(=N)NC(=N)N` [Metformin hydrochloride] the value was 2.17; for `CC[C@H]1OC(=O)[C@H](C)[C@@H](O[C@H]2C[C@@](C)(OC)[C@@H](O)[C@H](C)O2)[C@H](C)[C@@H](O[C@@H]2O[C@H](C)C[C@H](N(C)C)[C@H]2O)[C@](C)(O)C[C@@H](C)CN(C)[C@H](C)[C@@H](O)[C@]1(C)O` [Azithromycin], 3.26.
Regarding `COCCc1ccc(OCC(O)CNC(C)C)cc1` (configuration not stated) [Metoprolol tartrate], the habituation was -3.41.
For `COc1ccccc1OCC(O)CN1CCN(CC(=O)Nc2c(C)cccc2C)CC1` (configuration not stated) [Ranolazine dihydrochloride] the value was -2.2; for `C#CCN[C@@H]1CCc2ccccc21` [Rasagiline mesylate], 3.64; for `OCc1cc(C(O)CNCCCCCCOCCCCc2ccccc2)ccc1O` (configuration not stated) [Salmeterol xinafoate], -0.659.
On to `NC(=O)OCC(COC(N)=O)c1ccccc1` [Felbamate], for which the habituation came to 2.5.
In the case of `CCc1nc(N)nc(N)c1-c1ccc(Cl)cc1` [Pyrimethamine] it was 3.38.
